Most compounds without a hit are left out; they make up all but 7% or so of the library.
proKLK7 act – proKLK7 zymogen activators, primary screen, biochemical, fluorescence intensity. Kallikrein-7 (Homo sapiens), P49862. purified proKLK7, EDANS-DABCYL substrate fluorescence; 100% is mature enzyme control, 0% vehicle. activation, % at 7 µM. hit rate 0.9% among 370,000. AID 652039, 2013;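 active = activation above the mean of all tested compounds plus 3 SD, computed per campaign excluding outliers beyond control limits, cut at about 13% in these data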
NR3A LBD binder – binders of NR3A ligand-binding domain, primary screen, biophysical, differential scanning fluorimetry, uHTS. Glutamate receptor ionotropic, NMDA 3A (GRIN3A) ligand-binding domain. NR3A LBD differential scanning fluorimetry, Tm shift; 0% = protein alone, 100% = glycine-bound protein. Tm shift relative to glycine control, % at 25 µM. hit rate 2.5% among 340,000;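 active = melting temperature shift of at least 10% of the positive control shift, at one fixed dose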
AHR act – AHR activators, primary screen, cell-based, luminescence, luciferase reporter, human; activation, % at 5 µM; hit rate 2.5% among 320,000; AHR-responsive luciferase reporter cells; in the data active = activation above about 47%
ADAM10 inh – human ADAM10 inhibitors, primary screen, biochemical, QFRET, HTS. Disintegrin and metalloproteinase domain-containing protein 10 (Homo sapiens), O14672. inhibition, % at 7 µM. recombinant ADAM10, EDANS/DABCYL FRET peptide cleavage, 3 h. hit rate 0.62% among 370,000;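 active = inhibition above a per-campaign cutoff equal to the mean of compounds falling between control-based bounds plus 3 SD, cut at about 20% in these data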
Target sequence (O14672 214-748 limits assumed): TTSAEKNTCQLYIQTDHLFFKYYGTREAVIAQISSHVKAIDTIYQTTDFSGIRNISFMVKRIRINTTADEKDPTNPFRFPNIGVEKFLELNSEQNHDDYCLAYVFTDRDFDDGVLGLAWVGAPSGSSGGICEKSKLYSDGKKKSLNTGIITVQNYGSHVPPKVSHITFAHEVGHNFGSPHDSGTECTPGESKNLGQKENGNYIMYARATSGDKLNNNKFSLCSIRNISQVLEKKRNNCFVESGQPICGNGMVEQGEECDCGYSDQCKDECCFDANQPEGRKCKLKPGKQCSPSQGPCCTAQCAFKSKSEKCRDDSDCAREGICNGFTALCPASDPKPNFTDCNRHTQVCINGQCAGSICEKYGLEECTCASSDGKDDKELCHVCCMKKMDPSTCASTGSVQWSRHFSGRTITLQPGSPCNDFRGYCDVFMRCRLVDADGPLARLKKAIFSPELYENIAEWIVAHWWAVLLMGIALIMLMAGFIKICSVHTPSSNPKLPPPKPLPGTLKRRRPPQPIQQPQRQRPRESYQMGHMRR
rCAG binder – binders of r(CAG) RNA repeats, primary screen, biochemical, fluorescence | r(CAG) RNA repeat, TO-PRO-1 dye displacement fluorescence | inhibition, % at 3 µM | hit rate 1.3% among 370,000;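 active = inhibition above the plate cutoff, the mean of all test compounds on that plate plus 3 SD, cut at about 35% in these data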;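 also: higher means more dye released from RNA so lower well fluorescence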
ADAM17 inh – ADAM17 inhibitors, primary screen, biochemical, QFRET. Disintegrin and metalloproteinase domain-containing protein 17 (Homo sapiens), P78536. hit rate 0.83% among 370,000. inhibition, % at 6.95 µM. recombinant ADAM17, EDANS/DABCYL FRET peptide cleavage;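 active = inhibition above the mean of compounds lying between control limits plus 3 SD, set per campaign, cut at about 8.5% in these data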
rCAG bind conf – small molecules binding CAG repeat RNA – biochemical, fluorescence, confirmation | shares compounds with rCAG binder | inhibition, % at 3 µM | r(CAG) RNA repeat, TO-PRO-1 dye displacement fluorescence | hit rate 70% among 4,300;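 active = inhibition above a per-plate cutoff, the mean inhibition of sample wells plus 3 SD, cut at about 35% in these data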;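 also: loss of TO-PRO-1 fluorescence as compound displaces dye from 1x1 AA loop RNA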
dCAG dye counter – displacement of TO-PRO-1 from CAG DNA duplex, counter-screen for rCAG RNA repeat binder project, biochemical, fluorescence, TO-PRO-1 dye, d(CAG) DNA oligo. shares compounds with rCAG binder. d(CAG) DNA oligo TO-PRO-1 dye displacement. inhibition, % at 3 µM. hit rate 94% among 4,300;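 active = inhibition above its plate's cutoff, the mean test-well inhibition plus 3 SD, cut at about 4.8% in these data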;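 also: hits displace the dye from DNA and so lower well fluorescence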
dCAG dye DR – inhibitors of DNA CAG/GTC TO-PRO-1 complex, dose response, counter-screen for rCAG RNA repeat binder project, biochemical, fluorescence, TO-PRO-1 dye; shares compounds with rCAG binder; DNA CAG/GTC duplex TO-PRO-1 dye displacement fluorescence; hit rate 20% among 250; AID 686960, 2013; IC50, µM; in the data active = IC50 below about 10 µM
Numbers stand for hits; i = inactive; nt = not tested or not shown.

SMILES	proKLK7 act	NR3A LBD binder	AHR act	ADAM10 inh	rCAG binder	ADAM17 inh	rCAG bind conf	dCAG dye counter	others
Cc1ccc2c(c1)CCCN2S(=O)(=O)c1cccc(C(=O)Nc2ccccc2C(=O)O)c1	i	nt	i	i	83	i	85	63
COc1cccc(-c2coc3cc4oc(=O)c(CCC(=O)O)c(C)c4cc23)c1	i	i	i	i	47	i	47	14
CCC(C)[C@H](Nc1nc(-c2ccccc2)nc2c1oc1ccccc12)C(=O)O (stereo not given in full)	i	i	i	i	73.8	i	70.1	32.4	dCAG dye DR=i
COc1ccc(-n2c(O)c(/C=N/NS(=O)(=O)c3cc(C)ccc3C)c3ccccc3c2=O)cc1OC	i	i	i	i	49	i	73	33
O=C(O)CC(C(=O)O)N1C(=O)/C(=C/c2ccc(-c3nc4ccccc4s3)o2)SC1=S (stereo not given)	i	i	i	i	62	i	54	19
CC(=O)c1ccc(NC(=O)CSC2=NS(=O)(=O)c3cc(Cl)ccc3N2)cc1	i	12.2	i	i	60.7	i	43.5	13.6
Cc1cccc(NC(=O)CSc2nnc(CNC(=O)c3ccco3)n2C)c1C	i	i	i	i	i	i	nt	nt
COC(=O)c1cc(-c2ccc(Cl)s2)c(=O)n2c1CCC2	i	nt	nt	i	i	i	nt	nt
COCc1cccc(NC(=O)Cc2cccc3ccccc23)c1	i	i	i	i	i	i	nt	nt
Cc1ccc(S(=O)(=O)NC(=O)c2cc(C)n(-c3cc(S(=O)(=O)N4CCOCC4)ccc3N3CCCC3)c2C)cc1	i	i	i	i	36	i	49	15
COC(=O)c1c(-c2ccc(OC)cc2)oc2ccccc12	i	i	i	i	i	i	nt	nt
O=S(=O)(Nc1nc2ccccc2nc1N1CCN(c2ccccc2)CC1)c1ccc(F)cc1	i	24	i	i	69	i	67	28
Cc1ccc(C(=O)Nc2ccccc2C(=O)NCc2ccco2)cc1	i	i	i	i	i	i	nt	nt
O=C(CSc1nc2sc3c(c2c(=O)n1-c1ccc(Cl)cc1)CCCC3)c1ccccc1Cl	i	nt	nt	i	i	i	nt	nt
CCCn1nc(NS(=O)(=O)c2cccc3nonc23)c2cc3cccc(C)c3nc21	i	i	i	i	85.2	i	77.6	40.8
O=C(N/N=C/c1ccccc1C(=O)O)c1cc(-c2ccc3c4c(cccc24)CC3)n[nH]1	i	i	i	i	58	i	62	24
CC(C)(C)OC(=O)n1ccc2ccc(-c3ccc4cc[nH]c4c3)cc21	i	nt	nt	i	i	i	nt	nt
CCOCCCn1cnc2c3cc(F)ccc3n(C)c2c1=O	i	i	i	i	i	i	nt	nt
CCOc1ccc(C2C3=C(Nc4nc(N)[nH]c(=O)c42)c2ccccc2C3=O)cc1 (stereo not given)	i	i	i	i	66	i	53	35
O=C(Nc1ccc(F)cc1)OCc1cn(Cc2ccccc2C(F)(F)F)nn1	i	nt	nt	i	i	i	nt	nt
C=CCOC(=O)C1=C(C)N=c2sc(=C3C(=O)N(CC(=O)O)c4ccccc43)c(=O)n2C1c1ccc(OC)cc1 (stereo not given)	i	nt	nt	i	48	i	75	41
COc1cc2ccccc2cc1C(=O)NC(=S)Nc1cccc(C(=O)O)c1	i	i	i	i	39	i	69	34
CCC(Oc1ccccc1)C(=O)Nc1ccc(S(=O)(=O)Nc2cnc3ccccc3n2)cc1 (stereo not given)	i	i	i	i	58.3	i	45.9	13.2
O=C(Nc1cccc(Oc2ccc(C(=O)O)c(C(=O)O)c2)c1)c1ccc(-c2ccccc2)cc1	i	i	i	i	58	i	53	19
CC(=O)Nc1ccc(NC(=O)c2c(C)nc3ccccn23)cc1	i	i	i	i	i	i	nt	nt
SMILES	proKLK7 act	NR3A LBD binder	AHR act	ADAM10 inh	rCAG binder	ADAM17 inh	rCAG bind conf	dCAG dye counter	others
C=CCN1[C@@H](Cc2ccccc2)COc2cccc(N3CCCC3)c2S1(=O)=O	i	nt	nt	i	i	i	nt	nt
COc1ccc(S(=O)(=O)/N=C2/NC(=O)/C(=C/c3ccco3)S2)cc1	i	i	i	i	85.0	i	41.7	11.1
Cc1cnc(CNC(=O)C2(C)CCCN2CC(C)C)cn1 (stereo not given)	i	nt	nt	i	i	i	nt	nt
O=C(O)c1ccc(N/N=C/C2=C(N3CCOCC3)C(=C\c3ccccc3)/CC2)cc1	i	i	i	i	72.0	i	74.8	35.9
S=c1[nH]nc(-c2cc(-c3ccccc3)n[nH]2)n1N=Cc1c[nH]c2ccccc12	i	nt	nt	i	78.4	i	65.7	22.8
Cc1cn([C@H]2C[C@H](O)[C@@H](CCC(=O)NCCc3cccs3)O2)c(=O)[nH]c1=O	i	nt	nt	i	i	i	nt	nt
COc1ccc(-c2nc3ccc(Br)cn3c2Cc2ccccc2C(F)(F)F)cc1OC	i	nt	nt	i	43.4	i	i	4.8
N#CC(=C(O)CN1CCN(c2ccccc2F)CC1)c1nc(-c2ccc(Cl)cc2)cs1	i	90	nt	i	51	i	63	24
O=C(Nc1ccccc1C(=O)O)c1cc(S(=O)(=O)N2CCCCC2)c(Cl)cc1Cl	i	i	i	i	70	i	62	20
Cc1c[nH]c2cccc(-c3c(Cl)cccc3Cl)c12	i	nt	nt	i	i	i	nt	nt
COc1ccccc1OCC(=O)Nc1nonc1NC(=O)COc1ccccc1OC	i	i	i	i	i	i	nt	nt
COCc1nnc(NS(=O)(=O)c2ccc(OC)cc2)s1	i	i	nt	i	i	i	nt	nt
CCCC(=O)Nc1sc(-c2ccccc2)c(-c2ccccc2)c1C(=O)O	i	i	i	i	41.5	i	i	i
Cc1cc(Nc2cc(Cl)cc(Cl)c2)cc(=O)n1-c1cc(Cl)cc(Cl)c1	i	nt	nt	i	i	i	nt	nt
